From PubChem BioAssay (NCATS)
Records with an inconclusive call do not appear. Activity calls are given as the source filed them. Unless noted, calls come from the whole dose curve; as a rule, active = well fitted curve in either direction with a large enough effect (not every such curve was filed as active); inconclusive = small, poorly fitted or top-dose-only effect, or another doubt; inactive = flat fitted curve, though single readings scatter.

Experiments:
[1] = target: Lysosomal acid glucosylceramidase (Homo sapiens) (UniProt P04062); experiment: Glucocerebrosidase-p2 (AID 348; in the data active = potency below about 10 µM; note: potency is the fitted concentration of half-maximal effect); conditions: purified GBA, blue fluorogenic substrate, 40 min
Summary of the method: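 Compounds titrated from 0.6 nM upwards against 0.2 nM enzyme in pH 5.9 citric acid/KH2PO4, taurocholate, tween-20; blue fluorogenic substrate 80 uM, 40 min room temperature, stopped and read Ex 365/Em 440 for AC50.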

[2] = target: Cytochrome P450 1A2 (Homo sapiens) (UniProt P05177); experiment: p450-cyp1a2 (AID 410; calls by dose curve; note: potency is the fitted concentration of half-maximal effect;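 for activity change, negative = inhibition: -100% = full effect of reference inhibitor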); conditions: recombinant CYP1A2, luciferin-ME demethylation, luminescence; series mostly up to 11.4 µM
Summary of the method: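 20nM CYP1A2 with 100uM Luciferin-ME (at Km) in 100mM KPO4; compound preincubated 10 min, NADPH regeneration added, 60 min at room temperature. Luciferin quantified by luminescence after detection reagent; normalized to 57 uM furafylline.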

[3] = NFAT Signaling Pathway (AID 444); conditions: Jurkat NFAT-bla M1, carbachol, beta-lactamase ratio, 5 h; at 7.69 µM (top of the series) unless noted;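 note: carbachol stimulus at about its EC50 of 1 µM final; % is set by controls: 0 for no effect and ±100 for the full control effect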
Summary of the method: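 Jurkat cells with NFAT-driven β-lactamase reporter and co-expressed M1 receptor, stimulated with carbachol (final 1 uM, ~EC50), compound titration, 5 h at 37 °C. CCF4 loaded 1 h at RT; 460/530 nm ratio gave %activity and AC50.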

[4] = Stat Signaling Pathway (AID 446); conditions: ME-180 SIE beta-lactamase reporter, IL-6 stimulated, 5 h; at 7.69 µM (top of the series) unless noted;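 note: ME-180 cervical cancer cells given 40 pM IL-6 alongside compound; SIE-controlled beta-lactamase reporter measured as 460/530 nm FRET emission ratio; % is set by controls: 0 for no effect and ±100 for the full control effect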
Summary of the method: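 Reporter line: ME-180 cervical carcinoma, SIE-beta-lactamase. Treatment: compound with 40 pM IL-6, 5 hrs, 37 C, in low-serum OPTI-MEM with 10 mM HEPES pH 7.3. Detection: 460/530 nm fluorescence.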

[5] = target: Glucocorticoid receptor (Homo sapiens) (UniProt P04150); experiment: GR-GFP Redistribution (AID 450;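 active = compounds whose dose series gives a full or clear partial fitted curve of increased nuclear translocation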; note: potency is the fitted concentration of half-maximal effect); conditions: U2OS GR-GFP nuclear translocation, laser cytometry, 2 h
[6] = target: Glucocorticoid receptor (Homo sapiens) (UniProt P04150); experiment: GR-EFC Redistribution (AID 451; calls by dose curve; note: potency is the fitted concentration of half-maximal effect); conditions: CHO-K1 GR-EFC translocation, beta-gal luminescence, 2 h
Summary of the method: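 CHO-K1 cells expressing nuclear EA and GR-ED fragments of b-gal; compounds titrated up to 46 uM final, 2 h at 37 C. GR nuclear translocation read as complemented b-gal luminescence after 1 h RT detection.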

[7] = target: Mitogen-activated protein kinase 10 (Mus musculus) (UniProt Q61831); experiment: JNK3 AlphaScreen Assay (AID 530); conditions: JNK3 lysate, c-Jun phosphorylation; series mostly up to 11.4 µM;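 note: kinase came from lysate of stimulated human HepG2 cells; signal reports phosphorylation of biotinylated GST-cJun 1-79 at Ser73 with 10 µM ATP; % is set by controls: 0 for no effect and ±100 for the full control effect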
Summary of the method: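 Pre-activated (IL-1β/TNFα) JNK3 in HepG2 lysates phosphorylates biotin-GST-cJun(1-79), 10 uM ATP; anti-phospho-cJun(Ser73) AlphaScreen read at room temperature, pH 7.6 Tris buffer. Compounds pre-incubated 15 min as titrations.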

[8] = target: 3',5'-cyclic-AMP phosphodiesterase 4B (Homo sapiens) (UniProt Q07343); experiment: qHTS Assay for Inhibitors of PDE-IV (AID 607; active = well fitted activation curve with a large enough effect in the main read-out, with a control signal flat, not every such curve was filed as active; note: % of control where 0% means no effect); conditions: HEK293 ACTOne CNG channel cells, membrane potential fluorescence; series mostly up to 22.9 µM
Summary of the method: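 Cell-based read-out of cAMP via a modified cyclic nucleotide-gated channel and membrane potential dye (535/590 nm) in HEK293 cells expressing PDE4 endogenously. Compounds tested up to 22.9 uM final; 100 uM RO 20-1724 reference.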

[9] = AP1 Signaling Pathway (AID 357); conditions: ME-180 AP-1-bla reporter, EGF-induced, beta-lactamase ratio, 5 h; at 7.69 µM (top of the series) unless noted; note: % is set by controls: 0 for no effect and ±100 for the full control effect
Summary of the method: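 ME-180 cells with beta-lactamase reporter under AP-1 response element, stimulated with EC50 EGF; compounds tested in titration series, 5 h at 37 °C. CCF4 substrate added 2.5 h at room temperature; 460/530 nm emission ratio gave %activity and AC50.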

[10] = Confirmation and Secondary Assay for Modulators of Hemoglobin Beta Chain Splicing at IVS2 654 locus (AID 910; active = well fitted curve in the direction sought with a large enough effect; an effect the other way counts as inactive or inconclusive;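 note: HeLa cells stably carrying EGFP split by mutant beta-globin IVS2-654 intron; % of control where 0% means no effect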); conditions: HeLa EGFP-654 splicing reporter, GFP fluorescence, 48 h; series mostly up to 38.3 µM
Summary of the method: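 HeLa cells stably expressing EGFP interrupted by β-globin IVS2-654 intron, seeded overnight in Opti-MEM/2% FCS, then treated 2 days at 37 °C. Restored splicing read as total peak GFP intensity per well by laser scanning cytometry (488 nm excitation, 500–520 nm emission); 500 nM antisense PNA as control.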

[11] = qHTS Assay for Identification of Small Molecule Agonists for Hypoxia Response Element Signaling Pathway (AID 914; active = well fitted activation curve with a large enough effect in the signal ratio, with a control signal flat, not every such curve was filed as active; the % refers to the signal ratio; note: % of control where 0% means no effect); conditions: ME-180 (cervical carcinoma) HRE-bla reporter, beta-lactamase ratio, CoCl2, 17 h; activation: stronger effect = higher value
Summary of the method: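 AC50 values come from titration-series %Activity, taken as the 460/530nm ratio of CCF4 fluorescence (excitation 405nm). CellSensor HRE-bla ME-180 cells were treated 17 hours at 37 C with compound plus an EC50 level of CoCl2.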

[12] = target: Cytochrome P450 2D6 (Homo sapiens) (UniProt P10635); experiment: qHTS Assay for Inhibitors and Substrates of Cytochrome P450 2D6 (AID 891; active = well fitted curve in the direction sought with a large enough effect; an effect the other way counts as inactive or inconclusive; note: potency is the fitted concentration of half-maximal effect; nearly all actives have a fitted effect of over 60% in size); conditions: recombinant CYP2D6, luciferin-ME EGE luminescence; series mostly up to 11.4 µM
Summary of the method: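 Human CYP2D6 (5 nM) with 30 uM Luciferin-ME EGE (at Km) in 100 mM KPO4, compound preincubated 10 min, then NADPH regeneration system for 60 min at room temperature. Luciferin read by luminescence; normalized to 1.43 uM quinidine.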

[13] = target: Cytochrome P450 3A4 (Homo sapiens) (UniProt P08684); experiment: qHTS Assay for Activators of Cytochrome P450 3A4 (AID 885; active = well fitted curve in the direction sought with a large enough effect; an effect the other way counts as inactive or inconclusive; note: nearly all actives have a fitted effect of over 65% in size); conditions: recombinant CYP3A4, Luciferin-PPXE luminescence, 60 min; series mostly up to 11.4 µM
Summary of the method: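 Signal was normalized against complete inhibition by 57 uM ketoconazole. The reaction used 20nM CYP3A4 with 25uM Luciferin-PPXE, 10-min compound preincubation and a 60-min NADPH-supported step at RT.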

Sequence of Glucocorticoid receptor (Homo sapiens) (P04150 whole entry, looked up, the tested form may be a part): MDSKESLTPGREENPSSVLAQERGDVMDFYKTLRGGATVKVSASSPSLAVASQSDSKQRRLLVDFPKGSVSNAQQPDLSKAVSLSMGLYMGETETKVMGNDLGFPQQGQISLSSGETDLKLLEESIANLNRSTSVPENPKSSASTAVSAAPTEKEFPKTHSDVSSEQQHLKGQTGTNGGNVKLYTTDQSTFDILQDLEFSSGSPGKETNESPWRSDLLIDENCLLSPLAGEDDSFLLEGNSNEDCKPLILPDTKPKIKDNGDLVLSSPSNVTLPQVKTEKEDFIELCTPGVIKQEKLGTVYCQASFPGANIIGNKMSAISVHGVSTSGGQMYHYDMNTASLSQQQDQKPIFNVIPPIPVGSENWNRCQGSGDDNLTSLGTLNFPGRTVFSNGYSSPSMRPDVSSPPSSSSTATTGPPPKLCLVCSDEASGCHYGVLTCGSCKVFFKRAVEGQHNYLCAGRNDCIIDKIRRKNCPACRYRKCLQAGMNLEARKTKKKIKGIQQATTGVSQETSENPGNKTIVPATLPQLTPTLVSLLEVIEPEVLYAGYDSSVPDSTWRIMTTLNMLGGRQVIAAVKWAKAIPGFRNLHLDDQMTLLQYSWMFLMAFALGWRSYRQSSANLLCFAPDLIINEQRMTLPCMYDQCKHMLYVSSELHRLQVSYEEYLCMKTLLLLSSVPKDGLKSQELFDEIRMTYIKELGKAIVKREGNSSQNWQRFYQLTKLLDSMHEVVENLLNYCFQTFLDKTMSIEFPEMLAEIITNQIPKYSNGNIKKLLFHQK
Sequence of Cytochrome P450 1A2 (Homo sapiens) (P05177 whole entry, looked up): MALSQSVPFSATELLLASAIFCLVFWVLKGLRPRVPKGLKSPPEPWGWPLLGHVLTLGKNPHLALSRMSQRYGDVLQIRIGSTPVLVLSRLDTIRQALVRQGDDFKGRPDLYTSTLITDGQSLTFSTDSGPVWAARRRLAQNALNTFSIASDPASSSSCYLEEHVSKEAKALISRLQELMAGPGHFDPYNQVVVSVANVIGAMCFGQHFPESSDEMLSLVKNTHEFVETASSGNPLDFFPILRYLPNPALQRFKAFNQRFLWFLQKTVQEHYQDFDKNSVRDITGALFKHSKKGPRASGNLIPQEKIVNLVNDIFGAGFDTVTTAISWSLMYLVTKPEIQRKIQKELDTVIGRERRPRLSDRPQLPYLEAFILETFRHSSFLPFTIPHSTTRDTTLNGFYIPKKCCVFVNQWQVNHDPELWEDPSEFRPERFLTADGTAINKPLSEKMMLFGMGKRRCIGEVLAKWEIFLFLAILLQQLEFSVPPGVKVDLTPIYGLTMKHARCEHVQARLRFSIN
Sequence of 3',5'-cyclic-AMP phosphodiesterase 4B (Homo sapiens) (Q07343 whole entry, looked up): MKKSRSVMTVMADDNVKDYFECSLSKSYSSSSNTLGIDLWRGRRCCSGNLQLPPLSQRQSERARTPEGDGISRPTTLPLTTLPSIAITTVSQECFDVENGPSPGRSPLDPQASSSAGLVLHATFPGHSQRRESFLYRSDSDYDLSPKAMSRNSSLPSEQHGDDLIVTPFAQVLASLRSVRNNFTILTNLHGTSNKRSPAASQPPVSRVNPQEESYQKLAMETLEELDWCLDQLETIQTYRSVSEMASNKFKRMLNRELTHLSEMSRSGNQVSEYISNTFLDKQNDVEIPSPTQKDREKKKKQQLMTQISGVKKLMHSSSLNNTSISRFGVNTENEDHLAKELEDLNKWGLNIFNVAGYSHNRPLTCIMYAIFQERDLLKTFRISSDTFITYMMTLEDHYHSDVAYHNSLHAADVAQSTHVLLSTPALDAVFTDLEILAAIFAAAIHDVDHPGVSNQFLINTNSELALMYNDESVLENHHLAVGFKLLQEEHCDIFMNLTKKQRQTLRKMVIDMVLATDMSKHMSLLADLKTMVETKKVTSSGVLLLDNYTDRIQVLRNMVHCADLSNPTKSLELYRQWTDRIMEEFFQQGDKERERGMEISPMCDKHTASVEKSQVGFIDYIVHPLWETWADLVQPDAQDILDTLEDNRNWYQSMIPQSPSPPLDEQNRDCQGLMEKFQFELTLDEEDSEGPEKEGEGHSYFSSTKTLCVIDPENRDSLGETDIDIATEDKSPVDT
Sequence of Lysosomal acid glucosylceramidase (Homo sapiens) (P04062 whole entry, looked up): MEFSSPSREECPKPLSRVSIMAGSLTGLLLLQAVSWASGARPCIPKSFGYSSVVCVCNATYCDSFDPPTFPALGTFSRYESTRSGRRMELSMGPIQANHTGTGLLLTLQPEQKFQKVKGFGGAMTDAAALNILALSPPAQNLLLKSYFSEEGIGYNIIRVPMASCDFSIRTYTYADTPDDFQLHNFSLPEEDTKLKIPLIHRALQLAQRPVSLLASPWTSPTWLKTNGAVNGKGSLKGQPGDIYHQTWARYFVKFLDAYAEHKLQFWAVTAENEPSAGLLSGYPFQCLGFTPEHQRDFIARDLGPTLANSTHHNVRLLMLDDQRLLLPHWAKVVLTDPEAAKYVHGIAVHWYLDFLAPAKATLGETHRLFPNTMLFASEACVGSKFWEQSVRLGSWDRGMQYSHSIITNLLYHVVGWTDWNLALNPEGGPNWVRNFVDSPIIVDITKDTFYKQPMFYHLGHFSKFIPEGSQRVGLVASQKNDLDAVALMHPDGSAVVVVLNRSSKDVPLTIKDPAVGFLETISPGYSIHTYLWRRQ
Sequence of Cytochrome P450 2D6 (Homo sapiens) (P10635 whole entry, looked up): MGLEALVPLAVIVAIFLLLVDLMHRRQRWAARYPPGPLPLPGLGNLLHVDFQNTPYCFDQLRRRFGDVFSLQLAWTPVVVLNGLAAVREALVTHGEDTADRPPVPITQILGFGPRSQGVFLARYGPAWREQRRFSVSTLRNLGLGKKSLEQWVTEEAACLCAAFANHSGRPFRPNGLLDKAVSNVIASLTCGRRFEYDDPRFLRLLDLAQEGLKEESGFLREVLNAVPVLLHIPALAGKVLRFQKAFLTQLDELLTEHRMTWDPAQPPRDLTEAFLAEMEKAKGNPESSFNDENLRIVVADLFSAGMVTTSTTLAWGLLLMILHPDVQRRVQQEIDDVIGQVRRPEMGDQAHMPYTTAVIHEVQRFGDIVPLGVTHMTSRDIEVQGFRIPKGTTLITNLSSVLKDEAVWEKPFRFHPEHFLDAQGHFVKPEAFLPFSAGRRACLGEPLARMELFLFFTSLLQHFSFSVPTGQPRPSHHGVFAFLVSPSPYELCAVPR
Sequence of Cytochrome P450 3A4 (Homo sapiens) (P08684 whole entry, looked up): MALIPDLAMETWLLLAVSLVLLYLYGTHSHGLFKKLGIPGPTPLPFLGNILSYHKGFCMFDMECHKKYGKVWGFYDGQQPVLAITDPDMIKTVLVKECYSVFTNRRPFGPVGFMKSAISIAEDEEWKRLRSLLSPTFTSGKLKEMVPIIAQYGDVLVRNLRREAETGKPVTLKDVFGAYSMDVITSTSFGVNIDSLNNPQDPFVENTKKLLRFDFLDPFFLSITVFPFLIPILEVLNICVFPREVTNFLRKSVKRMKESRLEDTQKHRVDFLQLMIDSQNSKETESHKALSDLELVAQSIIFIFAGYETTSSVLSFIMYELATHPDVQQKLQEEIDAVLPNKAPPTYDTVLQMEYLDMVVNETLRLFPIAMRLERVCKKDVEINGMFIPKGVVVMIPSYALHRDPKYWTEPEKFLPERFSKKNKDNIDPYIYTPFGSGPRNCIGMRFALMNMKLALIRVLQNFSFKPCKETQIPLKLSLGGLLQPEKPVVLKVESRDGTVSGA

Cc1ccc(N=Nc2c(O)c3ccccc3[nH]c2=O)c(S(=O)(=O)N(C)C)c1
inactive: Potency [1] > 11.4 µM | activity change, negative = inhibition [2] -14.6% [at 2.29 µM] | activity change, negative = inhibition [3] 2.83% | activity, negative = inhibition [4] 3.87% | Potency [5] > 46 µM | Potency [6] > 9.22 µM | Potency [7] | Potency [8]

NC(=O)C[C@H](N)C(N)=O
inactive: Potency [1] > 11.4 µM | Potency [2] | activity change, negative = inhibition [3] 12.4% | activity, negative = inhibition [4] 2.81% | Potency [5] > 46 µM | Potency [6] > 9.22 µM | Potency [7] | Potency [8]

Cc1cc(Cl)nc(NC(=O)CSc2ccc(Cl)cc2)n1
active: Potency [2] 5.01 µM
inactive: Potency [1] > 11.4 µM | activity change, negative = inhibition [3] 16.8% | activity, negative = inhibition [4] 11% | Potency [5] > 46 µM | Potency [6] > 9.22 µM | Potency [7] | Potency [8]

O=C1c2ccccc2-c2ccc(N(Cc3ccc(Br)cc3)Cc3ccc(Br)cc3)cc21
inactive: Potency [1] > 11.4 µM | activity change, negative = inhibition [9] -16.3% | activity, negative = inhibition [4] 4.89% | Potency [5] > 46 µM | Potency [6] > 9.22 µM | Potency [8]

CC1(C)COCN1COC1CCCCC1
inactive: Potency [1] > 11.4 µM | activity change, negative = inhibition [9] -2.54% | Potency [5] > 46 µM | Potency [6] > 9.22 µM | Potency [7] | Potency [8]

CC(C)[C@@H](C)/C=C\[C@@H](C)[C@@H]1CC[C@H]2C3=CC=C4C[C@@H](O)CC[C@]4(C)[C@H]3CC[C@]21C
inactive: Potency [1] > 11.4 µM | Potency [2] | activity change, negative = inhibition [3] 25.1% | activity, negative = inhibition [4] -5.31% | Potency [5] > 46 µM | Potency [6] > 9.22 µM | Potency [7] | Potency [8]

NC(=S)SCCC(=O)O
active: Potency [2] 1.58 µM
inactive: Potency [1] > 11.4 µM | activity change, negative = inhibition [3] 14.5% | activity, negative = inhibition [4] 14.5% | Potency [5] > 46 µM | Potency [6] > 9.22 µM | Potency [7]

Cc1nnc(S(=O)(=O)c2ccc(N=Nc3c(N)nc(N)nc3N)cc2)s1
inactive: Potency [1] > 11.4 µM | activity change, negative = inhibition [2] -10.2% [at 2.29 µM] | activity change, negative = inhibition [3] 7.42% | activity, negative = inhibition [4] -3.59% | Potency [5] > 46 µM | Potency [6] > 9.22 µM | Potency [7] | Potency [8]

Cc1c(S(=O)(=O)O)ccc(N=Nc2c(O)c(C(=O)O)cc3ccccc23)c1Cl
inactive: Potency [1] > 11.4 µM | activity change, negative = inhibition [3] -10.7% | activity, negative = inhibition [4] -10.2% | Potency [5] > 46 µM | Potency [6] > 9.22 µM | Potency [7] | Potency [8]
active: Potency [2] 5.01 µM

Cc1cccc(CNc2ncnc3ccc(-c4ccc(C(=O)N(C)C)cc4)cc23)c1
inactive: outcome [10]

COc1ccc2nc3cc(Cl)ccc3c(Nc3ccc(O)c(CN4CCN(C)CC4)c3)c2c1
inactive: activation [11] 26.1%

COc1ccc(Oc2ncc3nc(C)c(=O)n(Cc4ccc(F)cc4)c3n2)cc1
inactive: Potency [1] > 11.4 µM | activity change, negative = inhibition [3] -3.9% | activity, negative = inhibition [4] -12.2% | Potency [5] > 9.22 µM | Potency [6] > 46 µM | Potency [7]

O=c1c(-c2ccc(F)cc2)nc2cnc(Oc3ccccc3)nc2n1C[C@H]1CCCO1
inactive: Potency [1] > 11.4 µM | activity change, negative = inhibition [3] -2.24% | activity, negative = inhibition [4] -12.2% | Potency [5] > 9.22 µM | Potency [6] > 46 µM | Potency [8]

Oc1ccc(CNCc2ccccc2)c2cccnc12
active: Potency [12] 1.58 µM
inactive: Potency [1] > 11.4 µM | activity change, negative = inhibition [3] -26.9% | activity, negative = inhibition [4] 10.2% | Potency [5] > 46 µM | Potency [6] > 9.22 µM | Potency [7] | Potency [8]

CC(C)CCNc1ncnc2[nH]ncc12
inactive: Potency [1] > 11.4 µM | activity change, negative = inhibition [3] -25.7% | activity, negative = inhibition [4] -5.65% | Potency [5] > 46 µM | Potency [6] > 9.22 µM | Potency [7] | Potency [8]

O=c1c(CCc2ccccc2)nc2cnc(Oc3ccccc3)nc2n1C[C@H]1CCCO1
inactive: Potency [1] > 11.4 µM | activity change, negative = inhibition [3] -10.8% | activity, negative = inhibition [4] -18.9% | Potency [5] > 9.22 µM | Potency [6] > 46 µM | Potency [8] | Potency [13] | activation [11] -12.6%
